Compound activity: PubChem, several laboratories
Rows were chosen to be rich in hits. Some 3.7% of all compounds tested hit in one or more screens of this group.
BoNT-F LC inh – inhibitors of Botulinum neurotoxin F light chain protease | Multiplex microsphere protease cleavage assay, flow cytometry | inhibition, % at 10 µM | 360,000 tested, 0.22% active; in the data active means inhibition above about 35%, passing the limit was not always enough; inconclusive means no clear call, values can overlap the other calls; further: plate controls were buffer without enzyme for full effect and enzyme alone for no effect
MazEF act – MazEF (E. coli) toxin RNase activation; activation, % at 20 µM; FAM/BHQ RNA-DNA oligo cleavage fluorescence, 5 h; AID 504720; 350,000 tested, 0.32% active; in the data active means activation above about 50%
Autofluor counter – compound fluorescence in toxin protease inhibitor counterscreen; compound autofluorescence counterscreen, microsphere flow cytometry; hits give high values; fluorescence intensity (test concentration not listed); 360,000 tested, 3.1% active; AID 624483; in the data active means fluorescence intensity above about 16000; inconclusive means no clear call, values can overlap the other calls
BoNT A protease – blocks Botulinum neurotoxin A light chain protease | AID 588499 | multiplex microsphere protease substrate cleavage, flow cytometry | inhibition, % at 10 µM | 360,000 tested, 0.17% active; further: plate controls were buffer without enzyme for full effect and enzyme alone for no effect
Anthrax LF prot – inhibitors of Bacillus anthracis lethal factor protease. P15917. multiplex microsphere protease cleavage assay, LF. inhibition, % at 10 µM. 360,000 tested, 0.12% active. AID 588501; further: plate controls were buffer without enzyme for full effect and enzyme alone for no effect
* marks the source's active call; other numbers are inactive results; ? = inconclusive; . = no result shown; + = active, no number. Unless noted, no stated cut-off is given here; in the data, active means inhibition above about 30%; inconclusive means no clear call, values can overlap the other calls; inactive means below that.

SMILES	BoNT-F LC inh	MazEF act	Autofluor counter	BoNT A protease	Anthrax LF prot
CS(=O)(=O)N(Cc1ccc(C(=O)NCCSCc2ccco2)cc1)c1ccccc1	2	5	21841*	1	-9
CN(C)CCNc1ncnc2c1ncn2[C@H]1CN(Cc2ccco2)C[C@@H](CO)O1	-3	.	3736	-1	-5
CC(C)c1nc2sc3c(=O)[nH]cnc3c2c2c1CCCC2	0	68*	4592	1	-4
COc1ccc(N(C)C(=O)Cc2c(C(=O)O)[nH]c3ccccc23)cc1	-1	9	3516	-2	8
CCn1c(SCc2nc3ccccc3[nH]2)nnc1-c1ccncc1	-2	2	4858	2	6
COc1c(C)cc(Br)cc1C(=O)O	-2	-16	22363*	0	-5
CN(C)S(=O)(=O)c1ccc(C(=O)Nc2ccccc2F)cc1	1	6	16551*	-1	-2
CCOC(=O)c1oc2ccccc2c1NC(=O)c1ccc(S(=O)(=O)N2CCCC2)cc1	2	-48	20008*	2	0
CC(=O)c1sc2nc(C)cc(C)c2c1N	1	3	21807*	0	-3
COc1ccc(C(=O)ON=C2CCN(c3ccc([N+](=O)[O-])cc3)CC2)cc1	0	7	5549	1	-7
Cc1ccccc1Cn1ccc(-c2ccc(Cl)cc2)c(C#N)c1=O	-4	-19	23457*	0	-4
Cc1ccc(-n2c(C)cc(C(=O)COC(=O)c3c(C)noc3C)c2C)cc1	-3	0	23721*	0	-3
COc1ccc(Cc2nc3ccc(C(=O)N4CCCCC4CO)cc3o2)cc1OC (stereo unspecified)	-7	4	3930	0	-10
CCNC(=O)C1(C)CCN(C(=O)c2cccc(Cl)c2)C1 (stereo unspecified)	0	.	3823	0	-2
O=S(=O)(c1cccc(S(=O)(=O)N2CCCC2)c1)N1CCCCC1	6	3	5469	2	1
COc1cc(NC(=O)c2noc3c2CCC3)c(OC)cc1Cl	3	-3	19679*	3	-1
CCOC(=O)COc1ccccc1-c1ccno1	-8	0	21115*	?	-3
Cc1noc(C)c1COc1ccc(C(=O)Nc2nnc(CC(C)C)s2)cc1	0	-1	3661	0	-5
Cc1ccc(N(C(=O)Cn2nnc(-c3ccccc3F)n2)C(C(=O)NC2CCCC2)c2ccncc2)cc1 (stereo unspecified)	4	6	3878	0	14
O=C(CC1SC(=O)N(c2ccccc2)C1=O)Nc1ccccc1 (stereo unspecified)	-4	-15	21831*	1	-3
CC(C)Nc1ncnc2c1ncn2[C@H]1CN(Cc2cccs2)C[C@@H](CO)O1	5	.	2957	0	2
COc1ccc(-c2nnc(SCCC(=O)O)n2C)cc1OC	2	-1	5130	0	2
c1ccc(-c2nnc3n2CCCC3)cc1	4	8	22320*	2	0
CCCCn1nnnc1C1(C)CCC(=O)N1CCc1ccc(OC)c(OC)c1 (stereo unspecified)	-2	.	5063	0	-9
Cc1ccc(OCCn2c(C3CC(=O)N(Cc4ccccc4)C3)nc3ccccc32)cc1 (stereo unspecified)	-10	-7	4297	0	-5
SMILES	BoNT-F LC inh	MazEF act	Autofluor counter	BoNT A protease	Anthrax LF prot
Cc1ccccc1S(=O)(=O)Cc1ccc(C(=O)NC2CCCC2)o1	-3	6	5277	-1	-2
O=C(O)CCCC(=O)Nc1nc2n(n1)C(c1ccc(F)cc1)CC(c1ccc(Cl)cc1)N2 (stereo unspecified)	7	-4	21330*	4	1
Cn1cnnc1SCC(=O)Nc1cc(C(F)(F)F)ccc1N1CCOCC1	3	10	4099	0	-9
CCOc1ccc2nc(S(=O)(=O)NC(=O)C3(C)CCN3C(=O)CCc3cccs3)sc2c1 (stereo unspecified)	5	.	3663	0	-1
COc1ccc(/C=C2\SC(=S)N(CCCC(=O)Nc3cc(C)on3)C2=O)cc1OC	6	150*	6076	0	0
O=C(O)CNc1nc(NCc2ccc(Cl)cc2)ccc1[N+](=O)[O-]	0	-1	4030	0	-4
COc1nn(C(C)C(=O)N2N=C(C(F)F)CC2(O)C(F)F)cc1[N+](=O)[O-] (stereo unspecified)	-1	-1	20181*	-1	3
COc1ccc(CNc2oc(COc3ccc(Cl)cc3)nc2C#N)cc1	-10	-4	20982*	-4	-3
NC(=O)Cn1c(=O)n(CCc2ccccc2)c(=O)c2c3c(sc21)CCCC3	-5	-2	16478*	-1	-3
C=CCn1c(CCNC(=O)c2cccs2)nnc1SCC(=O)c1cccc([N+](=O)[O-])c1	5	-2	14951	4	0
COc1ccc(C(C)=O)cc1CSc1nnc(C)n1-c1ccccc1	10	-1	7580	2	2
